Laboratory results: the supplement of paper PMC8728848
About 410 targets per protein were measured; listed, in parts, are those with the strongest signals and a random draw of the rest.

Key:
Assay in all cases: glycan array binding signal (z-score within array); higher = stronger binding
Settings in all cases: glycan notation: IUPAC condensed, linker removed
[1] = target: Fuc(a1-2)Gal(b1-3)[Fuc(a1-4)]GlcNAc(b1-2)Man(a1-3)[Fuc(a1-2)Gal(b1-3)[Fuc(a1-4)]GlcNAc(b1-2)Man(a1-6)]Man(b1-4)GlcNAc(b1-4)GlcNAc
Method in brief: (§1)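 The binding signal is a Z-score computed within each array. Data were drawn from 3228 arrays in the Consortium for Functional Glycomics database, restricted to those with a known protein sequence. Scores were averaged over arrays of the same protein sequence at different concentrations or buffers, and over linkers, and negative values can be taken as non-binding.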

[2] = target: Fuc(a1-2)[Gal(a1-3)]Gal(b1-4)GlcNAc
Method in brief: as §1

[3] = target: Fuc(a1-2)[GalNAc(a1-3)]Gal(b1-3)GalNAc(a1-3)[Fuc(a1-2)]Gal(b1-4)GlcNAc
Method in brief: as §1

[4] = target: Fuc(a1-3)[Gal(b1-4)]GlcNAc(b1-6)[Gal(b1-3)GlcNAc(b1-3)]Gal(b1-4)Glc
Method in brief: as §1

[5] = target: Fuc(a1-3)[Gal(b1-4)]GlcNAc6S
Method in brief: as §1

[6] = target: Fuc(a1-3)[Gal3S(b1-4)]GlcNAc
Method in brief: as §1

[7] = target: Gal(a1-3)Gal(b1-4)[Fuc(a1-3)]GlcNAc(b1-2)Man(a1-3)[Gal(a1-3)Gal(b1-4)[Fuc(a1-3)]GlcNAc(b1-2)Man(a1-6)]Man(b1-4)GlcNAc(b1-4)GlcNAc
Method in brief: as §1

[8] = target: Gal(b1-3)GalNAc(b1-4)Gal(b1-4)Glc
Method in brief: as §1

[9] = target: Gal(b1-4)GlcNAc(b1-3)Gal(b1-4)Glc
Method in brief: as §1

[10] = target: Gal3S(b1-4)[Fuc(a1-3)]Glc6S
Method in brief: as §1

Gal3S4S(b1-4)GlcNAc = target: Gal3S4S(b1-4)GlcNAc
Method in brief: as §1

Gal3S6S(b1-4)GlcNAc6S = target: Gal3S6S(b1-4)GlcNAc6S
Method in brief: as §1

Gal4S6S(b1-4)GlcNAc = target: Gal4S6S(b1-4)GlcNAc
Method in brief: as §1

Gal6S(b1-4)Glc6S = target: Gal6S(b1-4)Glc6S
Method in brief: as §1

Gal6S(b1-4)GlcNAc = target: Gal6S(b1-4)GlcNAc
Method in brief: as §1

Gal6S(b1-4)GlcNAc6S = target: Gal6S(b1-4)GlcNAc6S
Method in brief: as §1

GalNAc(b1-3)GalNAc = target: GalNAc(b1-3)GalNAc
Method in brief: as §1

[11] = target: GlcNAc(a1-4)Gal(b1-4)GlcNAc(b1-3)Gal(b1-4)[Fuc(a1-3)]GlcNAc(b1-3)Gal(b1-4)[Fuc(a1-3)]GlcNAc
Method in brief: as §1

[12] = target: GlcNAc(a1-6)Gal(b1-4)GlcNAc
Method in brief: as §1

GlcNAc(b1-3)Gal(b1-4)Glc = target: GlcNAc(b1-3)Gal(b1-4)Glc
Method in brief: as §1

[13] = target: GlcNAc(b1-4)[GlcNAc(b1-6)]GalNAc
Method in brief: as §1

[14] = target: Man(a1-3)[Man(a1-6)]Man(a1-6)[Man(a1-3)]Man
Method in brief: as §1

[15] = target: Neu5Ac(a2-3)Gal(b1-4)[Fuc(a1-3)]GlcNAc(b1-3)GalNAc
Method in brief: as §1

[16] = target: Neu5Ac(a2-3)[GalNAc(b1-4)]Gal(b1-4)Glc
Method in brief: as §1

[17] = target: Neu5Ac(a2-6)Gal(b1-4)GlcNAc
Method in brief: as §1

[18] = target: Neu5Ac(a2-6)Gal(b1-4)GlcNAc(b1-2)Man(a1-6)Man(b1-4)GlcNAc(b1-4)GlcNAc
Method in brief: as §1

B1: Pp2-A2 (Arabidopsis thaliana), Q07098 (protein)
chain: MPSNGDLDRQIEQLMECKPLSEADVRTLCDQARAILVEEYNVQPVKCPVTVCGDIHGQFYDLIELFRIGGNAPDTNYLFMGDYVDRGYYSVETVSLLVALKVRYRDRLTILRGNHESRQITQVYGFYDECLRKYGNANVWKYFTDLFDYLPLTALIESQVFCLHGGLSPSLDTLDNIRSLDRIQEVPHEGPMCDLLWSDPDDRCGWGISPRGAGYTFGQDIAAQFNHNNGLSLISRAHQLVMEGFNWCQDKNVVTVFSAPNYCYRCGNMAAILEIGENMEQNFLQFDPAPRQVEPDTTRKTPDYFL
glycan array binding signal (z-score) [1]: 2.08
glycan array binding signal (z-score) [2]: -0.404
glycan array binding signal (z-score) [3]: 0.21
glycan array binding signal (z-score) [4]: -0.662
glycan array binding signal (z-score) [5]: 0.633
glycan array binding signal (z-score) [6]: -0.461
glycan array binding signal (z-score) [7]: -0.298
glycan array binding signal (z-score) [8]: -0.181
glycan array binding signal (z-score) [9]: -0.032
glycan array binding signal (z-score) [10]: 4.36
glycan array binding signal (z-score) (Gal3S4S(b1-4)GlcNAc): 6.14
glycan array binding signal (z-score) (Gal3S6S(b1-4)GlcNAc6S): 4.5
glycan array binding signal (z-score) (Gal4S6S(b1-4)GlcNAc): 4.54
glycan array binding signal (z-score) (Gal6S(b1-4)Glc6S): 4.11
glycan array binding signal (z-score) (Gal6S(b1-4)GlcNAc): -0.117
glycan array binding signal (z-score) (Gal6S(b1-4)GlcNAc6S): 2.28
glycan array binding signal (z-score) (GalNAc(b1-3)GalNAc): -0.683
glycan array binding signal (z-score) [11]: 5.17
glycan array binding signal (z-score) [12]: -0.835
glycan array binding signal (z-score) (GlcNAc(b1-3)Gal(b1-4)Glc): -0.721
glycan array binding signal (z-score) [13]: -0.771
glycan array binding signal (z-score) [14]: 0.061
glycan array binding signal (z-score) [15]: 4.64
glycan array binding signal (z-score) [16]: -0.213
glycan array binding signal (z-score) [17]: -0.266
glycan array binding signal (z-score) [18]: -0.465
